This is an account of results in PubChem BioAssay (NCATS).

Experiment [1] can be described thus: AP1 Signaling Pathway (AID 357).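 Further: ME-180 reporter cells stimulated with EGF at its EC50 level; on the % scale 0 is the no-effect control and ±100 the full control effect.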 The note with it: ME-180 AP-1-bla reporter, EGF-induced, beta-lactamase ratio, 5 h; at 7.69 µM (top of the series) unless noted. In outline:
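Cells are seeded overnight, exposed to compound titrations and an EC50 level of EGF for 5 hours at 37 °C, then loaded with CCF4 dye for 2.5 hours. Beta-lactamase activity under the AP-1 element is read as a blue/green ratio.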

Experiment [2] has as its target Cytochrome P450 1A2 (Homo sapiens) (UniProt P05177). Description: p450-cyp1a2 (AID 410; calls by dose curve; further: potency means the concentration at half of the fitted maximal effect). In outline:
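Luminescent demethylation readout: Luciferin-ME (100uM, equal to Km) turned over by 20nM CYP1A2 for 60 min at room temperature after NADPH regeneration addition, following 10 min compound preincubation. Normalization used 57 uM furafylline as full inhibition.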

Experiment [3] is described as follows: Stat Signaling Pathway (AID 446).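 Further: ME-180 cervical cancer cells given 40 pM IL-6 alongside compound; SIE-controlled beta-lactamase reporter measured as 460/530 nm FRET emission ratio; on the % scale 0 is the no-effect control and ±100 the full control effect.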 To be noted: ME-180 SIE beta-lactamase reporter, IL-6 stimulated, 5 h; at 7.69 µM (top of the series) unless noted. In outline:
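Compound effects on IL-6-induced STAT reporter activity were measured in ME-180 cells. After overnight culture, cells were co-treated with 40 pM IL-6 for 5 hrs before beta-lactamase substrate loading at room temperature.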

Experiment [4] deals with Glucocorticoid receptor (Homo sapiens) (UniProt P04150). Description: GR-GFP Redistribution (AID 450;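 active means compounds whose dose series gives a full or clear partial fitted curve of increased nuclear translocation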; further: potency means the concentration at half of the fitted maximal effect). The note with it: U2OS GR-GFP nuclear translocation, laser cytometry, 2 h.
Experiment [5] has the same target. Description: GR-EFC Redistribution (AID 451; calls by dose curve; further: potency means the concentration at half of the fitted maximal effect). The note with it: CHO-K1 GR-EFC translocation, beta-gal luminescence, 2 h. In outline: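 Translocation of GR-ED fusion to nuclear EA restores b-gal, read by luminescence after 1 h room-temperature detection. Engineered CHO-K1 biosensor cells, 1,000/well, exposed 2 h at 37 C to titrations up to 46 uM final.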
Experiment [6] concerns the target Mitogen-activated protein kinase 10 (Mus musculus) (UniProt Q61831). Description: JNK3 AlphaScreen Assay (AID 530).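 Further: kinase came from lysate of stimulated human HepG2 cells; signal reports phosphorylation of biotinylated GST-cJun 1-79 at Ser73 with 10 µM ATP; on the % scale 0 is the no-effect control and ±100 the full control effect.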 In outline:
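qHTS titrations with 15 min compound pre-incubation before adding ATP (10 uM final). Read-out: AlphaScreen of Ser73-phosphorylated biotin-GST-cJun using HepG2 lysate JNK3 activated by IL-1β and TNFα.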

Experiment [7] has as its target 3',5'-cyclic-AMP phosphodiesterase 4B (Homo sapiens) (UniProt Q07343). Description: qHTS Assay for Inhibitors of PDE-IV (AID 607; active means well fitted activation curve with a large enough effect in the main read-out, with a control signal flat, not every such curve was filed as active; further: % of control where 0% means no effect). In outline:
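ACTOne HEK293 cells carry a modified cAMP-gated CNG channel and express endogenous PDE4; plated 1000 cells/well, compounds up to 22.9 uM final. Membrane-potential dye fluorescence (ex 535/em 590) was read; parental cells received 10 uM forskolin + 100 uM RO 20-1724.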

The target in experiment [8] is Cytochrome P450 3A4 (Homo sapiens) (UniProt P08684). Description: qHTS Assay for Activators of Cytochrome P450 3A4 (AID 885; active means well fitted curve in the direction sought with a large enough effect; an effect the other way counts as inactive or inconclusive; further: nearly all actives have a fitted effect of over 65% in size; further: potency means the concentration at half of the fitted maximal effect). In outline:
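CYP3A4 activity: Luciferin-PPXE O-dealkylation, 25uM substrate, 200mM KPO4, RT throughout. Read-out is luciferase luminescence; higher values reflect activation.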

Experiment [9] can be described thus: Primary qHTS for small molecule stabilizers of the endoplasmic reticulum resident proteome: Secreted ER Calcium Modulated Protein (SERCaMP) assay (AID 1508630; active means well fitted curve in the direction sought with a large enough effect; an effect the other way counts as inactive or inconclusive; further: on the % scale 0 is the no-effect control and ±100 the full control effect). In outline:
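The SH-SY5Y reporter protocol was run at 3 concentrations up to 38.3 uM (primary) or 11 concentrations (follow-up): 16 h compound, 100 nM thapsigargin for 4 h, then extracellular luciferase luminescence.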

For experiment [10], the target named is Lysosomal acid glucosylceramidase (Homo sapiens) (UniProt P04062). Description: Glucocerebrosidase-p2 (AID 348; in the data active means potency below about 10 µM; further: potency means the concentration at half of the fitted maximal effect). The note with it: purified GBA, blue fluorogenic substrate, 40 min. In outline: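 Normal human glucocerebrosidase (0.2 nM) with blue fluorogenic substrate (80 uM final) in citrate/phosphate pH 5.9 with 10mM sodium taurocholate, 0.01% tween-20; 40 min RT, NaOH/glycine stop; fluorescence Ex 365/Em 440; AC50 from a titration from 0.6 nM upwards.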

Experiment [11] is described as follows: qHTS Assay for Identification of Small Molecule Agonists for Hypoxia Response Element Signaling Pathway (AID 914; active means well fitted activation curve with a large enough effect in the signal ratio, with a control signal flat, not every such curve was filed as active; the % refers to the signal ratio; further: potency means the concentration at half of the fitted maximal effect). The note with it: ME-180 (cervical carcinoma) HRE-bla reporter, beta-lactamase ratio, CoCl2, 17 h; activation: hits give high values. In outline:
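AC50 values come from titration-series %Activity, taken as the 460/530nm ratio of CCF4 fluorescence (excitation 405nm). CellSensor HRE-bla ME-180 cells were treated 17 hours at 37 C with compound plus an EC50 level of CoCl2.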

Experiment [12] is described as follows: NFAT Signaling Pathway (AID 444). To be noted: Jurkat NFAT-bla M1, carbachol, beta-lactamase ratio, 5 h; at 7.69 µM (top of the series) unless noted. In outline: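 Read-out: CCF4 FRET ratio (460 nm/530 nm) after 1 h RT dye loading, used for %activity and AC50 from titration series. Cells: Jurkat NFAT-β-lactamase/M1 line, treated with compound plus 1 uM carbachol for 5 h, 37 °C.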

The target of experiment [13] is Cytochrome P450 3A4 (Homo sapiens) (UniProt P08684). Description: qHTS Assay for Inhibitors and Substrates of Cytochrome P450 3A4 (AID 884; active means well fitted curve in the direction sought with a large enough effect; an effect the other way counts as inactive or inconclusive; further: on the % scale 0 is the no-effect control and ±100 the full control effect; nearly all actives have a fitted effect of over 50% in size). In outline: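 Luminescent readout of luciferin produced by CYP3A4 (20 nM) dealkylation of Luciferin-PPXE, 25 uM (its KM). NADPH-driven reaction ran 60 min at RT after 10 min compound preincubation; data scaled to 57 uM ketoconazole as 100% inhibition.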

A number with no mark means an inactive call. Inconclusive results are not listed. Calls of active or inactive are those of the source. Unless noted, the call rests on the fitted dose curve; in most records, active means well fitted curve in either direction with a large enough effect (not every such curve was filed as active); inconclusive means small, poorly fitted or top-dose-only effect, or another doubt; inactive means flat fitted curve, though single readings scatter. A value given as a limit tells only on which side of the number the result lay.

Cytochrome P450 1A2 (Homo sapiens), sequence (P05177 whole entry, looked up): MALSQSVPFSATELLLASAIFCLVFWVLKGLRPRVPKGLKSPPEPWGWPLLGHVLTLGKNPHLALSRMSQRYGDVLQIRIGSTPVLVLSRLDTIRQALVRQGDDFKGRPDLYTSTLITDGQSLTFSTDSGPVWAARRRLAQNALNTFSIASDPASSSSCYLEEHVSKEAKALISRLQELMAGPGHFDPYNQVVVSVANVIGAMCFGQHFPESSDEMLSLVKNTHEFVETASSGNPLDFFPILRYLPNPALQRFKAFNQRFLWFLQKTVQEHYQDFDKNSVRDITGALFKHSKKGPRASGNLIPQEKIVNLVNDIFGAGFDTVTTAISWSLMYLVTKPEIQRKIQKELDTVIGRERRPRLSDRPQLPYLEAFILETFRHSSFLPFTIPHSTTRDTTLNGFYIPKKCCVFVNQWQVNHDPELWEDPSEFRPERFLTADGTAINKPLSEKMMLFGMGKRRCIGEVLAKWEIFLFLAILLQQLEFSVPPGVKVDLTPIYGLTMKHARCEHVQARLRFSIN
Lysosomal acid glucosylceramidase (Homo sapiens), sequence (P04062 whole entry, looked up): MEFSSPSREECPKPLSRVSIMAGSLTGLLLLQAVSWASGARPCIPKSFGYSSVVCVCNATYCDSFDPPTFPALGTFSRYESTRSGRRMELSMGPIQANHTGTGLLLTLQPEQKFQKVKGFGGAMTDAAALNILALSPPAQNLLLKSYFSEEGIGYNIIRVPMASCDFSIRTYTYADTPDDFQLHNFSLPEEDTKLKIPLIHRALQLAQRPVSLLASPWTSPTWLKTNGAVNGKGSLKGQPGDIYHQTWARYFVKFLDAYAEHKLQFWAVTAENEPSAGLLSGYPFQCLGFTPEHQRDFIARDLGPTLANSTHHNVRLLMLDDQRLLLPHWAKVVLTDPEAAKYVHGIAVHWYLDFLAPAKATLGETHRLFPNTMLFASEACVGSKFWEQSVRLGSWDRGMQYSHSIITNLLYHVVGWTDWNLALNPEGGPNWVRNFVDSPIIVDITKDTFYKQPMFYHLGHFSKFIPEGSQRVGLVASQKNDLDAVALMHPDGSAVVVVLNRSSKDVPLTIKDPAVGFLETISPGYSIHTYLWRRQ
3',5'-cyclic-AMP phosphodiesterase 4B (Homo sapiens), sequence (Q07343 whole entry, looked up): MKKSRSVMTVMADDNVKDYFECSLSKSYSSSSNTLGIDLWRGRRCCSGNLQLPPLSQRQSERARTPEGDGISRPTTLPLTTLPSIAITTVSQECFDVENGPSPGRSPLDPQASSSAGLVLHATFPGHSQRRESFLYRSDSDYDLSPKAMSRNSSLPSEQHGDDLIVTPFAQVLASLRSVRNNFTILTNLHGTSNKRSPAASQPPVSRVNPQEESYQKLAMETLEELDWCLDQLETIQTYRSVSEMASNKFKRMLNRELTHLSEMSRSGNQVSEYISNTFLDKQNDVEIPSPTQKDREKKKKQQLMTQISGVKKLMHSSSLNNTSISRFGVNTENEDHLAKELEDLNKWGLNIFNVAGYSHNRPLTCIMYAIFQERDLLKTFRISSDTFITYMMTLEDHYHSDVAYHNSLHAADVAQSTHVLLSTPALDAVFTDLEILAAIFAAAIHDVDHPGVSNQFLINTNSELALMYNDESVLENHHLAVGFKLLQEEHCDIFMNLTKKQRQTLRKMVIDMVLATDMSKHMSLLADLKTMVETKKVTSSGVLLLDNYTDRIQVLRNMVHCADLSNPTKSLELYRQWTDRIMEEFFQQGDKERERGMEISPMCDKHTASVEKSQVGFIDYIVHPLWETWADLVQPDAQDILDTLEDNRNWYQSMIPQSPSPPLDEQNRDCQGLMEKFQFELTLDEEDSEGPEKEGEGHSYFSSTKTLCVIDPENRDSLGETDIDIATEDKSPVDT
Glucocorticoid receptor (Homo sapiens), sequence (P04150 whole entry, looked up, the tested form may be a part): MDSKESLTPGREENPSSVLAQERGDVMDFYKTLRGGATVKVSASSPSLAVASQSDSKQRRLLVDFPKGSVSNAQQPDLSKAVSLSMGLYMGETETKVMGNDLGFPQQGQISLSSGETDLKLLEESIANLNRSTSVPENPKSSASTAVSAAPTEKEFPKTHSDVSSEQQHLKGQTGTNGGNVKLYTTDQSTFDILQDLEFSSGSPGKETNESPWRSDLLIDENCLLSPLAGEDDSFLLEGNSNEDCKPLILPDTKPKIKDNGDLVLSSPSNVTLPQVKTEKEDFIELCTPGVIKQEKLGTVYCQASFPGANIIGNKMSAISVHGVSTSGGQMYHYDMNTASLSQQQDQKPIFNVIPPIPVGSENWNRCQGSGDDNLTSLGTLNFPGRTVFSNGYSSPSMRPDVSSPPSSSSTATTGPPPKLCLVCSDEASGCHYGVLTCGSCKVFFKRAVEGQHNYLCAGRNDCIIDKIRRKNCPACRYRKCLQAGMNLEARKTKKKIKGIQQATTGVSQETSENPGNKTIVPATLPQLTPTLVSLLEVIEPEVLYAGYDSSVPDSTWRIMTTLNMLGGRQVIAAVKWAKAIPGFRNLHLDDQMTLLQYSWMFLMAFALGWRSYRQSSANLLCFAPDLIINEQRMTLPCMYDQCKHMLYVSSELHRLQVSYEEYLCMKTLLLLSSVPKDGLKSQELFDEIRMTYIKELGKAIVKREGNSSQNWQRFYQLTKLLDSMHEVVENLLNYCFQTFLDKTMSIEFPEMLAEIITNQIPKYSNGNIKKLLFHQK
Cytochrome P450 3A4 (Homo sapiens), sequence (P08684 whole entry, looked up): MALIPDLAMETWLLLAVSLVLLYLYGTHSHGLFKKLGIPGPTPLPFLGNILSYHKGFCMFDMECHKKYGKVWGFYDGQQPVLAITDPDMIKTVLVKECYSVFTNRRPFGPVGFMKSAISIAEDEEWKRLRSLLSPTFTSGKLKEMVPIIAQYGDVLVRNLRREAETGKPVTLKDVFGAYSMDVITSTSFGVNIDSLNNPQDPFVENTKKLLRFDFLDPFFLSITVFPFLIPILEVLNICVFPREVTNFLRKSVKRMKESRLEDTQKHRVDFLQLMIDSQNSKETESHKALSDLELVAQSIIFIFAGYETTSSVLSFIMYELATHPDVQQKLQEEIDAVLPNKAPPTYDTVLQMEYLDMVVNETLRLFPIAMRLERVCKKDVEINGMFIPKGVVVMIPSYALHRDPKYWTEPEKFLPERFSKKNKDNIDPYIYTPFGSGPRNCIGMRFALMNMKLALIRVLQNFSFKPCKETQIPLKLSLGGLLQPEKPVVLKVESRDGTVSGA

As to `CCNc1ncc2nc(-c3cccc(C#N)c3)c(=O)n(C)c2n1`, the activity change, negative = inhibition in experiment [1] is 15.2%. Besides, the values for the Potency in [2], in [4] and in experiment [5] were 2.51 µM (active), greater than 9.22 µM and greater than 46 µM, respectively. In addition, in experiment [3], the activity, negative = inhibition is 30%. Further, the Potency result in [6], in [7] and in experiment [8] was “inactive” in each case. The outcome in [9] was inactive.

Turning to `CCNc1ncc2nc(-c3ccccc3)c(=O)n(CCc3ccccc3)c2n1`, the Potency in experiment [10] was greater than 11.4 µM; in experiment [2], 12.6 µM (active); in experiment [4] it was greater than 9.22 µM; in experiment [5], greater than 46 µM; in experiment [11], 1.58 µM (active). Besides, the Potency entry in experiment [6], in experiment [7] and in experiment [8] was “inactive” in each case. Also, the result in [9] was inactive.

As for `O=c1c(-c2cccs2)nc2cncnc2n1C1CC1`, the values for the activity change, negative = inhibition in experiment [1] and in [12] were 0.545% and -2.79%, respectively. Also, the Potency was 2.51 µM (active) in experiment [2], greater than 9.22 µM in [4] and greater than 46 µM in experiment [5]. In experiment [3], the activity, negative = inhibition is -5.35%. The Potency result in [6] and in experiment [8] was “inactive” in each case. Moreover, the outcome in [9] was inactive.

For `COc1cccc(Nc2ncc3nc(CCc4ccccc4)c(=O)n(C4CC4)c3n2)c1`, the Potency in experiment [10] was greater than 11.4 µM; in experiment [2], 5.01 µM (active); in experiment [4], greater than 9.22 µM; in experiment [5], greater than 46 µM. Further, in experiment [3], the activity, negative = inhibition is -19.3%. Moreover, the Potency entry in experiment [6] and in [8] was “inactive” each time. Further, in [9], the outcome was inactive.

Consider `CN(C)c1ncc2nc(-c3ccc(Cl)cc3)c(=O)n(C3CC3)c2n1`, for which the Potency in [10] was greater than 11.4 µM; in experiment [4], greater than 9.22 µM; in experiment [5], greater than 46 µM; in [11], 2.51 µM (active). Further, the Potency entry in experiment [6] and in experiment [7] was “inactive” each time. Also, in experiment [9], the outcome was inactive.

On to `O=c1c(-c2ccc(Cl)cc2)nc2cnc(N3CCOCC3)nc2n1C1CC1`, for which the activity change, negative = inhibition in experiment [1] was 6.61%; in experiment [12], -4.43%. In addition, the Potency is 1.26 µM (active) in [2], greater than 9.22 µM in experiment [4] and greater than 46 µM in experiment [5]. For the same molecule, in [3], the activity, negative = inhibition is 26.7%. The Potency result in experiment [6] and in experiment [7] was “inactive” throughout. In addition, in [9], the result was inactive.

As to `O=C(Oc1ccccc1)N1CCC2(CC1)CCN(c1cccc(-c3ccccc3)c1)CC2`, the Potency in experiment [10] was greater than 11.4 µM; in [2], 12.6 µM (active); in [5] it was greater than 46 µM; in experiment [8] it was 7.94 µM (active). In addition, in [3], the activity, negative = inhibition is -5.12%. For the same molecule, the Potency entry in experiment [6], in experiment [7] and in experiment [13] was “inactive” in each case. For the same molecule, the outcome in [9] was inactive.

`CCNc1ncc2nc(-c3cc(F)cc(F)c3)c(=O)n(-c3ccc(OC)cc3)c2n1`: the Potency in [10] was greater than 11.4 µM; in experiment [4] it was greater than 9.22 µM; in [5] it was greater than 46 µM; in [11], 0.398 µM (active). Also, the Potency entry in experiment [6], in [7] and in experiment [8] was “inactive” throughout. Besides, in experiment [9], the result was inactive.
